# In publication PMC7862700, “An all-to-all approach to the identification of sequence-specific readers for epigenetic DNA modifications on cytosine”:
# Legend:
# Assay in all cases: DAPPL (digital affinity profiling via proximity ligation, sequencing); 10 mM Tris-HCl pH 7.5, 50 mM NaCl, 1 mM DTT, 4% glycerol, room temperature, 30 min; GST-TFs on glutathione beads, 16-mer random dsDNA library, 0.1% formaldehyde crosslink after washing; high values mean tight binding
# FLI1 = molecular target: T1, FLI1 (Homo sapiens, UniProt Q01543 1-452); conditions: protein: recombinant; tags: N-terminal GST; dsDNA, one strand shown
# T1 sequence: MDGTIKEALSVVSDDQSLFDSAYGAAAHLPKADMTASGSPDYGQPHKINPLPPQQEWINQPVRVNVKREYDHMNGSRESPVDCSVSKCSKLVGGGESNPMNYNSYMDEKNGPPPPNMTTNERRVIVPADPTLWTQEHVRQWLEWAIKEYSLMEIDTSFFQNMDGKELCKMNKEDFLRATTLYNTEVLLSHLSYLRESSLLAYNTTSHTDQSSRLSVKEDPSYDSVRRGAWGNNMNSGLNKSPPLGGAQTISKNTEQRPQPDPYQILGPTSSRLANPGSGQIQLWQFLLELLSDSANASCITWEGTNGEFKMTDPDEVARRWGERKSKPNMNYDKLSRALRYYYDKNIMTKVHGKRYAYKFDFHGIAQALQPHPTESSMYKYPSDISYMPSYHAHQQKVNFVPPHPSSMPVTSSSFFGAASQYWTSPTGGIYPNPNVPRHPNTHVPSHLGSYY
# In short: (§1)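 The binding signal reported is, for every hexamer, its read frequency for a factor over its read frequency for the tag-only sample. Reads came from pools of yeast-expressed, GST-fused human transcription factors on glutathione beads, barcoded with DNA and mixed with that sample, which were incubated with 200 nmole of a random double-stranded 16-mer DNA library in Tris/NaCl/DTT/glycerol buffer at room temperature for 30 min. After washing, the pools were crosslinked with 0.1% formaldehyde, proximity-ligated with BsaI/T4 ligase for 1 h at 37 °C, PCR-amplified and sequenced on an Illumina NextSeq500.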
# ELK1 = molecular target: T2, ELK1 (Homo sapiens, UniProt P19419 1-428); conditions: protein: recombinant; tags: N-terminal GST; dsDNA, one strand shown
# T2 sequence: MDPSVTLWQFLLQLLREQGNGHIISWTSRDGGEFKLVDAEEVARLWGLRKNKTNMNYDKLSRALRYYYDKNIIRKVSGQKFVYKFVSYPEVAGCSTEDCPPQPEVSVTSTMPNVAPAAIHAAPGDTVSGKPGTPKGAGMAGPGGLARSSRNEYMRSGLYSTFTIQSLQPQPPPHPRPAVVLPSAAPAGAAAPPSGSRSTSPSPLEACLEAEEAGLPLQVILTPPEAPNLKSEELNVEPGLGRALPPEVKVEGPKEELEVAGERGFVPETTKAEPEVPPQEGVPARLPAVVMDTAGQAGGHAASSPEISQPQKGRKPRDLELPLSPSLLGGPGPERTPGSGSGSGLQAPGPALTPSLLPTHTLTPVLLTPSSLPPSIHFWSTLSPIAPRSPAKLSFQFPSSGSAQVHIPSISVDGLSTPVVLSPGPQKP
# In short: as §1
# GABPA = molecular target: T3, GABPA (Homo sapiens, UniProt Q06546 1-454); conditions: protein: recombinant; tags: N-terminal GST; dsDNA, one strand shown
# T3 sequence: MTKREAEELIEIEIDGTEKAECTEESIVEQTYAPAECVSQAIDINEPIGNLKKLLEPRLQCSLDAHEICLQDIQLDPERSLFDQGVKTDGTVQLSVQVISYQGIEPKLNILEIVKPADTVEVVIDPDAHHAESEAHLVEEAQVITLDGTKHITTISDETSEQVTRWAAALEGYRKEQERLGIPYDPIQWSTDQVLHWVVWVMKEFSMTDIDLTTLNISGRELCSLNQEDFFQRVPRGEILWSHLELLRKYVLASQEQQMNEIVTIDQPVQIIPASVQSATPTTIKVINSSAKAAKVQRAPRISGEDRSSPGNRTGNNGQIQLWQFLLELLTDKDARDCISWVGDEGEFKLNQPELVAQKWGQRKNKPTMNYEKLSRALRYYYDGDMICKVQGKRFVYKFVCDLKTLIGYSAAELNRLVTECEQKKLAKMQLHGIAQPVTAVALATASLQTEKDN
# In short: as §1
# ERG = molecular target: T4, ERG (Homo sapiens, UniProt P11308 1-479); conditions: protein: recombinant; tags: N-terminal GST; dsDNA, one strand shown
# T4 sequence: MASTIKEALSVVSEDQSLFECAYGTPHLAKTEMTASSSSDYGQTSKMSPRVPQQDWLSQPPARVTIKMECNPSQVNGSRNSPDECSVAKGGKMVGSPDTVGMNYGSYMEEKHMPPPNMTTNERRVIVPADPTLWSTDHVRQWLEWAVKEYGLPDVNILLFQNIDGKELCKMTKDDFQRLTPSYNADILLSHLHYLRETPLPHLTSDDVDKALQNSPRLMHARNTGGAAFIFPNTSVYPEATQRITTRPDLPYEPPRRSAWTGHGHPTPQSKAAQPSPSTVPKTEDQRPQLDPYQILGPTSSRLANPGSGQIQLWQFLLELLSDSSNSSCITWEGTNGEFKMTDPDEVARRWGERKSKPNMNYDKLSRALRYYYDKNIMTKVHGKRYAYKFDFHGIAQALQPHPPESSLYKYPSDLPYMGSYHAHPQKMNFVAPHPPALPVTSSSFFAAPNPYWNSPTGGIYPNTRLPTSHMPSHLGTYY
# In short: as §1
# ELF1 = ELF1 (Homo sapiens, UniProt P32519 1-619); conditions: protein: recombinant; tags: N-terminal GST; dsDNA, one strand shown
# In short: as §1
# EHF = molecular target: T5, EHF (Homo sapiens, UniProt Q9NZC4 1-300); conditions: protein: recombinant; tags: N-terminal GST; dsDNA, one strand shown
# T5 sequence: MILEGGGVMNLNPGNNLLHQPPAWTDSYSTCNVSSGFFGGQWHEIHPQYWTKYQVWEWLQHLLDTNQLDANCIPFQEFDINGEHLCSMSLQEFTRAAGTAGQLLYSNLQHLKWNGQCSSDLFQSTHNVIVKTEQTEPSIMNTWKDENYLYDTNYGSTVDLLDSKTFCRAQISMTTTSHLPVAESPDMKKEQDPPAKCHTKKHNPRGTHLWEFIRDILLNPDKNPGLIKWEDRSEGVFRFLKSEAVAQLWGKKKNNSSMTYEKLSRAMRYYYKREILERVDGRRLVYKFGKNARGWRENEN
# In short: as §1
# SPI1 = SPI1 (Homo sapiens, UniProt P17947 1-270); conditions: protein: recombinant; tags: N-terminal GST; dsDNA, one strand shown
# In short: as §1
# SPIB = SPIB (Homo sapiens, UniProt Q01892 1-262); conditions: protein: recombinant; tags: N-terminal GST; dsDNA, one strand shown
# In short: as §1
# ELK3 = molecular target: T6, ELK3 (Homo sapiens, UniProt P41970 1-407); conditions: protein: recombinant; tags: N-terminal GST; dsDNA, one strand shown
# T6 sequence: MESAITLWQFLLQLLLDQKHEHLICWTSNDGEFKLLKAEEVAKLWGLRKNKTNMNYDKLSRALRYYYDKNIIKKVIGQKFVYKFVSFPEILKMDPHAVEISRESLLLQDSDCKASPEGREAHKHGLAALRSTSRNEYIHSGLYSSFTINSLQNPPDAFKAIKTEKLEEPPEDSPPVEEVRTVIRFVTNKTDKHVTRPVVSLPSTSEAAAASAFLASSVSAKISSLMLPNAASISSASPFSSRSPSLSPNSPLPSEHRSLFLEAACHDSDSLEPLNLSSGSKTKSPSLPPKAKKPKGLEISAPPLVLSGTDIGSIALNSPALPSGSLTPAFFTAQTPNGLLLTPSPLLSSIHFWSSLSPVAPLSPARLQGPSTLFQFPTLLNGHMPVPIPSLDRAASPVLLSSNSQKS
# In short: as §1
# FEV = molecular target: T7, FEV (Homo sapiens, UniProt Q99581 1-238); conditions: protein: recombinant; tags: N-terminal GST; dsDNA, one strand shown
# T7 sequence: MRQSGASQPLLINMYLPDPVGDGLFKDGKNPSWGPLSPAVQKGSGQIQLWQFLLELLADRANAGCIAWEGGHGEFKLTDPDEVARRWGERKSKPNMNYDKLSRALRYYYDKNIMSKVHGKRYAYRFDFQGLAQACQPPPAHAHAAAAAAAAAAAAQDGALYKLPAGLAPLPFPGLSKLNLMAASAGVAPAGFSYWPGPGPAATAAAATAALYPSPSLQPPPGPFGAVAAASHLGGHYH
# In short: as §1
# ETV5 = ETV5 (Homo sapiens, UniProt P41161 1-510); conditions: protein: recombinant; tags: N-terminal GST; dsDNA, one strand shown
# In short: as §1
# HSF1 = HSF1 (Homo sapiens, UniProt Q00613 1-529); conditions: protein: recombinant; tags: N-terminal GST; chain copies: 3; dsDNA, one strand shown
# In short: as §1
# SPIC = molecular target: T8, SPIC (Homo sapiens, UniProt Q8N5J4 1-248); conditions: protein: recombinant; tags: N-terminal GST; dsDNA, one strand shown
# T8 sequence: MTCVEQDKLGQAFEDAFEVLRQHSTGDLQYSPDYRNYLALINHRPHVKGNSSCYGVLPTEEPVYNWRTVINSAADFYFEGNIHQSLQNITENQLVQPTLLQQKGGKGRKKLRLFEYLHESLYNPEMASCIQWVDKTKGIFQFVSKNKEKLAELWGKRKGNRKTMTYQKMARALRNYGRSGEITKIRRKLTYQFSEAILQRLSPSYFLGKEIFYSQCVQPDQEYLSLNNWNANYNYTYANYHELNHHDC
# In short: as §1
# ELF4 = ELF4 (Homo sapiens, UniProt Q99607 1-663); conditions: protein: recombinant; tags: N-terminal GST; dsDNA, one strand shown
# In short: as §1
# ELK4 = molecular target: T9, ELK4 (Homo sapiens, UniProt P28324-2 1-405); conditions: protein: recombinant; tags: N-terminal GST; dsDNA, one strand shown
# T9 sequence: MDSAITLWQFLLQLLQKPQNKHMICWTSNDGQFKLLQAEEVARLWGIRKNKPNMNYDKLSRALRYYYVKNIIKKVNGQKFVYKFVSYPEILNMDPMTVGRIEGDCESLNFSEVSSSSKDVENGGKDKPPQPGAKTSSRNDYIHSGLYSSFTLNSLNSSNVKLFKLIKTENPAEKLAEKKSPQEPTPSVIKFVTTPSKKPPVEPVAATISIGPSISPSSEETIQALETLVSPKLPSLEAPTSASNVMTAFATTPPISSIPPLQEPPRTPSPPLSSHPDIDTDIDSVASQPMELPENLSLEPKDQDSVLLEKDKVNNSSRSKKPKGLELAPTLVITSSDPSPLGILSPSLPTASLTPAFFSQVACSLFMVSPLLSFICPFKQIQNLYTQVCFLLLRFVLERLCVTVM
# In short: as §1
# ETV2 = molecular target: T10, ETV2 (Homo sapiens, UniProt O00321 1-342); conditions: protein: recombinant; tags: N-terminal GST; dsDNA, one strand shown
# T10 sequence: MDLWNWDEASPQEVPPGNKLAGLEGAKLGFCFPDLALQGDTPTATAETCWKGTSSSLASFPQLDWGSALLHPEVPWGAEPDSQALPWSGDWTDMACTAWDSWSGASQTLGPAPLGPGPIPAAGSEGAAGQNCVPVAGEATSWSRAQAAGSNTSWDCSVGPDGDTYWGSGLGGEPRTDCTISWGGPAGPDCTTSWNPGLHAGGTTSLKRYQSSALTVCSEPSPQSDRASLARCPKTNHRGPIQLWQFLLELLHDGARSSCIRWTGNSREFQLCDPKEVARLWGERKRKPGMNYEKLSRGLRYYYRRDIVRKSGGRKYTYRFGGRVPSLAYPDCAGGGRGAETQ
# In short: as §1
# ELF3 = molecular target: T11, ELF3 (Homo sapiens, UniProt P78545 1-371); conditions: protein: recombinant; tags: N-terminal GST; dsDNA, one strand shown
# T11 sequence: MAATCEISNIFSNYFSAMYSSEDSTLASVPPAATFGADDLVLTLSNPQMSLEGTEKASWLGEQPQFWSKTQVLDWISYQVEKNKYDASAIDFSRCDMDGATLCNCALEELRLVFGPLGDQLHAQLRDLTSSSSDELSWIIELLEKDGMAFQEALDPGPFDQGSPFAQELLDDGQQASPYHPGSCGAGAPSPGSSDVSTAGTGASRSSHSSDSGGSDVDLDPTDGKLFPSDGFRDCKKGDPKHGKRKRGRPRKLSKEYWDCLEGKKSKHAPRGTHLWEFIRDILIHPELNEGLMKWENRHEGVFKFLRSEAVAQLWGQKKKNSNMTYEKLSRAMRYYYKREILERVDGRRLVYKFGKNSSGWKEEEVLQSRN
# In short: as §1
# ETV1 = ETV1 (Homo sapiens, UniProt P50549 1-477); conditions: protein: recombinant; tags: N-terminal GST; dsDNA, one strand shown
# In short: as §1
# Chain of ELF4 (Q99607 whole entry): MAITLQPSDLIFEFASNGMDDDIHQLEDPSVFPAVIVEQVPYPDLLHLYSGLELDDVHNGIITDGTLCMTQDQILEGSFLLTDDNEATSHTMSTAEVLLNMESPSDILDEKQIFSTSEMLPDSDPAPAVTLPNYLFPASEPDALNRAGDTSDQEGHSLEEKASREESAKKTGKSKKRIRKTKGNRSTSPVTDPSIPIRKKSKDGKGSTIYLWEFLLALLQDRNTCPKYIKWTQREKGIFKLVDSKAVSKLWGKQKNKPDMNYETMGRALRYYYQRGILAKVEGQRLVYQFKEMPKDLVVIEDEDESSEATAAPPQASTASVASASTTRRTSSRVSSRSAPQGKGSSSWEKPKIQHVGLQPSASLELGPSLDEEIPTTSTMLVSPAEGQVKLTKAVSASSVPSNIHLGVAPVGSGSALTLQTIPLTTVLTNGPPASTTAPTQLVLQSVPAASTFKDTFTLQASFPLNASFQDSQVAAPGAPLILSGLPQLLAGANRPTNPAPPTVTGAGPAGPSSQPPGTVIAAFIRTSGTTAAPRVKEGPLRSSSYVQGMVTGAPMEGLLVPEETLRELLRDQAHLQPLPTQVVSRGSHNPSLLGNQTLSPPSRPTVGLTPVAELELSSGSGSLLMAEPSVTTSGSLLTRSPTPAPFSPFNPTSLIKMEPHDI
# Chain of ELF1 (P32519 whole entry): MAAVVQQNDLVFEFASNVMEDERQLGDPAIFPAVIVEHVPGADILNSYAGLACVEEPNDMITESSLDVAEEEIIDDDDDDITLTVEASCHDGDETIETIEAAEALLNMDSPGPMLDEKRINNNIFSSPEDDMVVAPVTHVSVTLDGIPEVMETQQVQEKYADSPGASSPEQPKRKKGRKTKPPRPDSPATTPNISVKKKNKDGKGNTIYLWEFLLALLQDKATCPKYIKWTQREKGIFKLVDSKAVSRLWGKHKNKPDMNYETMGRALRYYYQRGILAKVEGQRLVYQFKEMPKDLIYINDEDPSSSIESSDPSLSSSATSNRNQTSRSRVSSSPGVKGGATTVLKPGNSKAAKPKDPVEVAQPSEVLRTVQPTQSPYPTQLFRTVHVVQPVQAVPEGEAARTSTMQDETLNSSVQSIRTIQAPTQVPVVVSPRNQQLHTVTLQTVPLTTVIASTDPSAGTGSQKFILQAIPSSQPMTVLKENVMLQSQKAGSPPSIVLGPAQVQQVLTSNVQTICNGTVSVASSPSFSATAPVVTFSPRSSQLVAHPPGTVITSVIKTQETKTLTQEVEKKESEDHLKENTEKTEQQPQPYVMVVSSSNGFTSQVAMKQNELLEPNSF
# Chain of ETV5 (P41161 whole entry): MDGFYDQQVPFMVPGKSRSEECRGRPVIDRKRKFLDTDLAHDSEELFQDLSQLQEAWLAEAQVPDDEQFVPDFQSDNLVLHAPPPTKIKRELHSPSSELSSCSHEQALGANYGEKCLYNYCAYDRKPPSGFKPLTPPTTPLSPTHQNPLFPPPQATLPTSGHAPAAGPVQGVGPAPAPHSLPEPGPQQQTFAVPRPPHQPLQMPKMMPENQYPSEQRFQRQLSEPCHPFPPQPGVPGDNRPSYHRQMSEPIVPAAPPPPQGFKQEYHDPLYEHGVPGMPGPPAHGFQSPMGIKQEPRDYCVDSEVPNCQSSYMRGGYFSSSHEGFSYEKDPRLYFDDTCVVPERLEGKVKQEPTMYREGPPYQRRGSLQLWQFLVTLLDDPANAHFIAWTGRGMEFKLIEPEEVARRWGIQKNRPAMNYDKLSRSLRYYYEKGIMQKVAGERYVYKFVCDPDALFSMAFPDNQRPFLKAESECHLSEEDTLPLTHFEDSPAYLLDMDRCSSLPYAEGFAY
# Chain of SPIB (Q01892 whole entry): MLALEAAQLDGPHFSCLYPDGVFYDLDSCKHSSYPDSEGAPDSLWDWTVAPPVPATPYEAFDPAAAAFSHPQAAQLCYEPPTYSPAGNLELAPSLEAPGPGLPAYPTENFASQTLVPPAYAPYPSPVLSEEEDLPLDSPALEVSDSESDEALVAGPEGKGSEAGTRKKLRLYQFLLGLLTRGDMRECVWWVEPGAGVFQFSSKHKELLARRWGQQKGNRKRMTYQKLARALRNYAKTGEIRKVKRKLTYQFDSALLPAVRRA
# Chain of ETV1 (P50549 whole entry): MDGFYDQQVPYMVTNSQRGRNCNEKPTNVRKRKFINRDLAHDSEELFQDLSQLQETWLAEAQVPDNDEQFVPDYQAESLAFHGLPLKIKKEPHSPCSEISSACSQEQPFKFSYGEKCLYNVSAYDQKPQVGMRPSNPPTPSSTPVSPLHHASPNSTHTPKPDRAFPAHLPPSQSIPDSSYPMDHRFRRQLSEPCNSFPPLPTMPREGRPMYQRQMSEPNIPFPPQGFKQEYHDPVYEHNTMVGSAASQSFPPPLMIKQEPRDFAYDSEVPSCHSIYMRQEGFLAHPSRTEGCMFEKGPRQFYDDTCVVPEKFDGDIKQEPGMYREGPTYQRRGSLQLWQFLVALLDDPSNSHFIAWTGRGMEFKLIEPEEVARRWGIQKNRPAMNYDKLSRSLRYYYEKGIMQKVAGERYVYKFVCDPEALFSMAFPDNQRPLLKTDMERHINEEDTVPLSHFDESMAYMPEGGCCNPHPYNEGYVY
# Chain of HSF1 (Q00613 whole entry): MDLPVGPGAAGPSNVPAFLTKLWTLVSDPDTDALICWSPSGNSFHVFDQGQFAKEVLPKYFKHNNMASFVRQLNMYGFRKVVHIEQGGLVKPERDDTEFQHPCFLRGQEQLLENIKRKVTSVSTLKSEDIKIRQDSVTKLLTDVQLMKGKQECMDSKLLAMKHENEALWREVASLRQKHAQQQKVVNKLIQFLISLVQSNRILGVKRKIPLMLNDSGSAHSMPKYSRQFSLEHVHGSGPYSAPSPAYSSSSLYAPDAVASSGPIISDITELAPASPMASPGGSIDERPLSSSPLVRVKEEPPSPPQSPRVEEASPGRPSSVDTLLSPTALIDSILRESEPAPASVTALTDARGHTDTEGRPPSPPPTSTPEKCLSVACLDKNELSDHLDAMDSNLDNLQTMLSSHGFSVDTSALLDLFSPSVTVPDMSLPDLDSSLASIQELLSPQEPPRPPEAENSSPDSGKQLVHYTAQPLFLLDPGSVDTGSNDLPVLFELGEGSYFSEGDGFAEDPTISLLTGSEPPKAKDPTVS
sequence,measurement,setting,value
CCGACG,binding signal,FLI1,"1.27 fold enrichment (6-mer frequency, TF over GST control)"
same,binding signal,ELK1,"1.15 fold enrichment (6-mer frequency, TF over GST control)"
same,binding signal,GABPA,"1.27 fold enrichment (6-mer frequency, TF over GST control)"
same,binding signal,ERG,"1.2 fold enrichment (6-mer frequency, TF over GST control)"
same,binding signal,ELF1,"1.28 fold enrichment (6-mer frequency, TF over GST control)"
same,binding signal,EHF,"1.17 fold enrichment (6-mer frequency, TF over GST control)"
same,binding signal,SPI1,"1.22 fold enrichment (6-mer frequency, TF over GST control)"
same,binding signal,SPIB,"1.32 fold enrichment (6-mer frequency, TF over GST control)"
same,binding signal,ELK3,"1.2 fold enrichment (6-mer frequency, TF over GST control)"
same,binding signal,FEV,"1.22 fold enrichment (6-mer frequency, TF over GST control)"
same,binding signal,ETV5,"1.16 fold enrichment (6-mer frequency, TF over GST control)"
same,binding signal,HSF1,"1.02 fold enrichment (6-mer frequency, TF over GST control)"
same,binding signal,SPIC,"1.57 fold enrichment (6-mer frequency, TF over GST control)"
same,binding signal,ELF4,"1.29 fold enrichment (6-mer frequency, TF over GST control)"
same,binding signal,ELK4,"1.22 fold enrichment (6-mer frequency, TF over GST control)"
same,binding signal,ETV2,"1.31 fold enrichment (6-mer frequency, TF over GST control)"
same,binding signal,ELF3,"1.14 fold enrichment (6-mer frequency, TF over GST control)"
same,binding signal,ETV1,"1.2 fold enrichment (6-mer frequency, TF over GST control)"
